Shown are actives, neighbours in structure and some others; about 2% of the full set was active somewhere.
TRb-SRC2 inh: inhibitors of human thyroid hormone receptor beta-SRC2 interaction; TRbeta-SRC2 peptide binding, fluorescence polarization; receptor liganded with 1 µM T3; hit rate 0.065% among 280,000; Potency, µM (series often up to 106 µM), inactives show at the highest dose activity change, negative = inhibition, hits mostly inhibitors;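 also: potency is read from the fitted curve at half-maximal effect; plate controls were bound peptide for no effect and peptide without receptor for full effect; nearly all actives have a fitted effect of over 50% in size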
Target sequence (P10828 whole entry, looked up): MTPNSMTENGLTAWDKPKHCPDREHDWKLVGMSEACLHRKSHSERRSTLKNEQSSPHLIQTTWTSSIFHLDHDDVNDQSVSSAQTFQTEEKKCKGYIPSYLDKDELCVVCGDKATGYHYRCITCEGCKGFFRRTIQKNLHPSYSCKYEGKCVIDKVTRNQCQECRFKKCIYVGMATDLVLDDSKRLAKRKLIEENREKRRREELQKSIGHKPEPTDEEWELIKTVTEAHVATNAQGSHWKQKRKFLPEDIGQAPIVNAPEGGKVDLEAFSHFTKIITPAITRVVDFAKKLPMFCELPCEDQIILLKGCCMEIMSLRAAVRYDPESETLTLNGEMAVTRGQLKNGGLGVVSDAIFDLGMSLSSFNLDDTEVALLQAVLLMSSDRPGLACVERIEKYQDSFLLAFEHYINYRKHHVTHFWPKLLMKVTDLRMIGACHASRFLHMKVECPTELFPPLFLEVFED
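Read-out is fluorescence polarization (555 nm excitation, 632 nm emission) of a Texas Red SRC2 coactivator peptide; loss of signal reflects blocked binding to human TRb ligand-binding domain in the presence of 1 uM T3.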
TexasRed fluor: alters Texas Red total fluorescence, flagging assay interference; TRb/SRC2 Texas Red total fluorescence interference; Potency, µM (top dose mostly 106 µM), without a hit: at the top dose fluorescence change, negative = quenching; hit rate 0.29% among 280,000; active = well fitted curve in either direction with a large enough effect; inconclusive = small, poorly fitted or top-dose-only effect; also: potency is read from the fitted curve at half-maximal effect; % is scaled to controls: 0 for no effect and ±100 for the full control effect
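Flags fluorescent or light-absorbing compounds by total fluorescence, S + 2P, at 555 nm excitation and 632 nm emission. Mixture: 20 nM Texas Red SRC2 peptide, 0.6 uM human TRb LBD, 1 uM T3, 5% DMSO; compound exposure 5 h at ambient temperature.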
Coupling enz: inhibits coupling enzyme system, counter-screen for aldolase hits; coupling enzyme system counterscreen, AmpLite Red fluorescence; activity change, negative = inhibition, % at 58.2 µM, hits read low; hit rate 0.67% among 290,000; AID 2472; in the data active = activity change below about -30%; also: % is scaled to controls: 0 for no effect and ±100 for the full control effect
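Fluorescence at 525 nm excitation and 598 nm emission measured inhibition of the coupled detection system without aldolase. Compounds (at 57.5 uM final) were preincubated 10 min at room temperature with coupling enzyme reagent before a 20 min substrate/AmpLite Red step.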
HTT aggregate: inhibitors of mutant huntingtin aggregate formation in PC12 cells; PC12 HttQ103-GFP aggregates, Acumen cytometry, 40 h; Potency, µM (top dose mostly 46.1 µM), for the others: at the highest dose activity change, negative = inhibition, most hits filed as inhibitors; AID 1688; hit rate 1.1% among 220,000; also: potency is read from the fitted curve at half-maximal effect; % is scaled to controls: 0 for no effect and ±100 for the full control effect; nearly all actives have a fitted effect of over 60% in size
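Ecdysone-promoter PC12 model expressing HTT exon 1 Q103 fused to GFP, induced by tebufenozide at 100 nM final. Compounds titrated; aggregates sized 1–25 µm scored on a 488 nm laser cytometer.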
HTT cytoprotect: cytoprotection in Huntington HTT-Q103 PC12 cell model | hit rate 0.14% among 230,000 | PC12 HTT-Q103 induced, cytoprotection, ATP luminescence, 40 h | Potency, µM (top dose mostly 56.4 µM), for the others: cytoprotection (ATP increase), most hits filed as activators; also: potency is read from the fitted curve at half-maximal effect; % of control where 0% means no effect; nearly all actives have a fitted effect of over 45% in size
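Stable PC12 Q103-GFP cells in serum-supplemented, phenol red-free DMEM; induction by tebufenozide at 100 nM final; compound dose series; cell viability quantified luminescently from ATP.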
KDM4E inh: inhibitors of human JMJD2E histone demethylase. JMJD2E catalytic domain, FDH-coupled NADH fluorescence (FDH is formaldehyde dehydrogenase). Potency, µM (series often up to 57.1 µM), for the others: top-dose activity change, negative = inhibition, usual class: inhibitors. hit rate 1.6% among 230,000. AID 2147; active = well fitted inhibition curve with a large enough effect, not every such curve was filed as active; inconclusive = small, poorly fitted or top-dose-only effect, or another doubt; inactive = no such curve, though single readings can be large or run the other way;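 also: potency is read from the fitted curve at half-maximal effect; 0% = wells with enzyme and -100% = buffer wells without enzyme; nearly all actives have a fitted effect of over 50% in size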
Numbers without * were called inactive; ? = inconclusive; / = no result shown; [ ] = remark or other dose. Unless noted, calls follow the shape of the dose curve; as a rule, active = well fitted curve in the direction sought with a large enough effect; inconclusive = small, poorly fitted or top-dose-only effect, or another doubt; inactive = no such curve, though single readings can be large; an effect the other way counts as inactive or inconclusive.

SMILES | TRb-SRC2 inh | TexasRed fluor | Coupling enz | HTT aggregate | HTT cytoprotect | KDM4E inh
CCc1cc(C(=O)NNC(=S)NC(C)c2ccccc2)cs1 (centres undefined) | -1% | 1% | 1 | 18µM* | 12% | 19%
CCc1ccc(O)c(N=Cc2cccc(C)c2O)c1 | -2% | -6% | -1 | ? | 15% | ?
CCN1C(=O)/C(=C\c2cccc(OC(=O)c3ccco3)c2)SC1=S | / | / | -38* | / | / | /
CCOc1ccc(C(=O)Nc2cccc(NC(=O)c3ccc(C(C)(C)C)cc3)c2)cc1Br | -1% | -1% | / | / | / | /
COc1cc(NC(=S)N(C)C)c(OC)cc1Cl | -3% | 0% | 1 | -7%[9.22 µM] | 22%[10 µM] | 3%
O=C(O)c1cccc(NC(=O)c2cccc(S(=O)(=O)Nc3cccc(C(=O)O)c3)c2)c1 | -7% | -5% | / | / | / | /
CC1=CC(=NOC(=O)/C=C/c2ccccc2)C=C(C)C1=O | 8% | 1% | -45* | -27% | 20% | 0%
COc1cccc(/C=N/NC(=O)c2nc(-c3ccccc3)cc(-c3ccccc3)n2)c1O | -9% | 0% | 4 | ? | -69%[10 µM] | 1%
Cc1ccc(C(C)(C)C)c(O)c1 | 0%[201 µM] | -6%[201 µM] | / | / | / | /
COCC(=O)N1CCC2(CC1)CCN(c1cccc(-c3ccccc3)c1)CC2 | / | / | 4 | / | ? | /
Cc1ccc(CCNC(=O)CCS(=O)(=O)c2cc3c(cc2Cl)NC(=O)CO3)cc1 | 0% | -1% | / | / | / | /
O=C(COc1ccc2ccccc2c1)NNC(=O)Cc1ccccc1 | 1% | 1% | 0 | -1% | 27%[10 µM] | 8%
COc1ccc2c(c1)C(=O)/C(=C/C=C/c1ccccc1)CC2 | -12% | 5% | -3 | -3% | -49%[10 µM] | 6%
CC1(C)CC2(CC(c3ccccc3F)c3ccc(O)c(O)c3O2)NC(=S)N1 (centres undefined) | -1% | -4% | -5 | 25%[9.22 µM] | 23%[10 µM] | 10µM*
CCN1/C(=C/c2ccc3cccc(C)c3[n+]2CC)Sc2ccccc21 | 0% | -1% | 5 | 1.1µM* | -157% | 0%
Fc1ccc(N2CCN(Cc3nnc(-c4ccccc4)o3)CC2)cc1 | 3% | 7% | -3 | 25% | 14%[10 µM] | 5%
COc1cc(CN2CCN(c3cccc(C)c3C)CC2)cc([N+](=O)[O-])c1O | 3% | 0% | 6 | 6% | 4%[10 µM] | ?
COc1ccc(C(=O)Nc2nnc(S(=O)(=O)N(C)c3ccc(Cl)cc3)s2)cc1OC | 0% | -23% | / | / | / | /
CCOc1ccc2c(c1)C(C)=CC(C)(C)N2C(=O)Nc1ccccc1 | ? | -5% | -27 | 5%[9.22 µM] | 3% | ?
O=C(N/N=C/c1ccc(Sc2ccccn2)o1)c1cc2ccccc2cc1O | ? | 32µM*[quencher] | 5 | -11% | 1%[10 µM] | -18%
CC(C)(CC(=O)N1CCN(c2ccc(Cl)cc2)CC1)CC1=NS(=O)(=O)c2ccccc2N1 | 0% | -3% | -3 | 11µM* | -46% | 13%
CCOC(=O)C1CCN(C(c2cccnc2)c2c(NC(=O)c3ccco3)sc(C)c2C)CC1 (centres undefined) | -3% | -8% | -6 | 7.9µM* | 28% | ?
COC(=O)c1cc2oc3ccccc3c2n1Cc1nc(-c2ccccc2C)oc1C | -11% | 20µM*[quencher] | / | / | / | /
Cc1onc(-c2ccccc2)c1C(=O)N(Cc1ccco1)Cc1cccs1 | -1% | -2% | -35* | ? | -10% | -5%
CCCCc1nc2c(c3c1C[C@H](C)OC3)CN(C(=O)Cc1cccc(OC)c1)CC2 | 3%[11.2 µM] | -5%[11.2 µM] | 4 | / | -15%[10 µM] | 1%[11.4 µM]
SMILES | TRb-SRC2 inh | TexasRed fluor | Coupling enz | HTT aggregate | HTT cytoprotect | KDM4E inh
CCOC(=O)CSc1nc2cc(C(=O)N3CCC(C(N)=O)CC3)ccc2c(=O)n1-c1ccccc1 | -2% | 0% | 2 | 2.8µM* | -17% | 1%
Cc1ccc(NC(=O)c2cc3ccccn3n2)cc1F | 3% | -1% | / | / | / | /
CCN1CCN(C2=NC(=O)/C(=C/c3ccc(C)o3)S2)CC1 | -3% | 2% | -34* | 18% | -21% | ?
Nc1ccc(Nc2ccccc2N)cc1 | 6% | -3% | -31* | -10% | -21%[10 µM] | ?
Cc1ccc2cc(C(c3nnnn3CC3CCCO3)N3CCc4ccccc4C3)c(=O)[nH]c2c1 (centres undefined) | 3% | -3% | -38* | -5% | 3%[10 µM] | ?
Cc1cccc(OCC(=O)N(Cc2ccc(N(C)C)cc2)Cc2ccco2)c1C | -26%[53 µM] | 0.45µM*[quencher] | / | / | / | /
CC(C)NS(=O)(=O)c1ccc(CCC(=O)N2CCC(C(N)=O)CC2)cc1 | -4% | -4% | -31* | 4%[9.22 µM] | 31%[10 µM] | ?
Nc1cccn2c(-c3ccc(Cl)cc3)cnc12 | -4% | 1% | -31* | 6% | -69% | ?
CCc1nnc(NC(=O)c2ccc(S(=O)(=O)N(CCOC)CCOC)cc2)o1 | -7% | -1% | -1 | 5% | -5% | -4%
O=C(N/N=C/c1ccccn1)c1ccc(Cl)cc1 | / | / | -2 | / | / | /
Cc1ccc(OCCN2CCN(c3ncnc4sc(C)c(C)c34)CC2)cc1 | 6% | 0% | 2 | 2.5µM* | -28% | 4%
O=C(CSc1nc2c(cnn2-c2ccccc2)c(=O)[nH]1)N1N=C(c2cccs2)CC1c1ccc(F)cc1 (centres undefined) | 11% | -1% | -2 | -7% | / | 4µM*
COC(=O)N1C2=C(c3ccccc3[C@@H]1CC(=O)Nc1ccc(Br)cc1)[C@@H]1C(=O)N(c3ccccc3)C(=O)[C@@H]1[C@H](C)C2 | 3%[11.2 µM] | -16%[11.2 µM] | -4 | / | -11%[10 µM] | -1%[11.4 µM]
